The values that follow come from PubChem BioAssay AID488969 (Vanderbilt High Throughput Screening Facility, 2010).

Where “and” joins values, the source holds several entries; their conditions need not be identical. Identical values can stand only once. Whole data set: some 110,000 compounds, median “z-score” near -0.1, cut for the highest 2% near 2. The entries come from a sample that favours the highest values as a whole. Calls of active or inactive are those of the source.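 The calls were made as follows: active = z-score in the third read window above 3 or below -3; inactive = the rest.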

For this experiment, the target named is Metabotropic glutamate receptor 8 (Rattus norvegicus) (UniProt P70579). Briefly: mGluR8 Gi/Go-coupled signaling modulation – cell-based, rat, thallium flux, HTS, primary screen (AID 488969). To be noted: HEK293 rat mGluR8, GIRK (G protein-gated inwardly rectifying potassium channel) thallium flux, FluoZin2; at 10 µM; stronger effect = higher value; submaximal glutamate (EC20) added with thallium.
Sequence of Metabotropic glutamate receptor 8 (Rattus norvegicus) (P70579 whole entry, looked up): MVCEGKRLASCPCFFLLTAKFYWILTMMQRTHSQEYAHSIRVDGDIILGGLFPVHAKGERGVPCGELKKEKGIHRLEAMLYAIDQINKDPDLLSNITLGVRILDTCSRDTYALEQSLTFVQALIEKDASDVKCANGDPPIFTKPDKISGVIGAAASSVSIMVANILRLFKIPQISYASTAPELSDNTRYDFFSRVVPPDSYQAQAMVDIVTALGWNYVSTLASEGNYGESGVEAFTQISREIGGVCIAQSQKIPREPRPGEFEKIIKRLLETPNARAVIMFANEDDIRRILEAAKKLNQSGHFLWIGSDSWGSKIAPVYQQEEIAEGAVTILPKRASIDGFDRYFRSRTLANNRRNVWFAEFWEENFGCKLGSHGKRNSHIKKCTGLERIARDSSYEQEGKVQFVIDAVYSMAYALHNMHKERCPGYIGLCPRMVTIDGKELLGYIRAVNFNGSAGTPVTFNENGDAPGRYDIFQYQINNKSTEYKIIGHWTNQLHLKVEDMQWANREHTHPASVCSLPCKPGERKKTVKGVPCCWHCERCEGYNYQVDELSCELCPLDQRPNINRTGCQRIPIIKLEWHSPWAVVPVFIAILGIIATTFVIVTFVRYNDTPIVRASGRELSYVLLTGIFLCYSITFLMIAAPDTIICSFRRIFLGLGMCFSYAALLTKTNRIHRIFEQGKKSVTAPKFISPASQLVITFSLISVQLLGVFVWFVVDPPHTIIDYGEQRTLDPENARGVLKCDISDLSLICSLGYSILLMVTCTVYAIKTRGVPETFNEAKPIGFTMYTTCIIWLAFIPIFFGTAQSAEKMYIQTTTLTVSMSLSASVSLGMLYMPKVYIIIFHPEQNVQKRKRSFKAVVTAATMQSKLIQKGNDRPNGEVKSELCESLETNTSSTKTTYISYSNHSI
`COCc1ccc(O)c2ncccc12` registered a z-score of -0.0472.

With `CC1(C)Cc2ccccc2C(=O)N1`, the z-score was 0.0959.

In turn, `O=C(CCNC(=O)Cn1ccc2ccccc2c1=O)NCCc1ccccc1Cl` yielded a z-score of -0.0359.

For the compound `Clc1cccc(CSc2nnc(-c3ccccn3)n2Cc2ccco2)c1`, the z-score is 3.12 (active).

In the case of `CC(=O)/C(=N\Nc1cccc(Cl)c1)Sc1cccc2cccnc12`, the z-score is 0.635.

Compound `Cc1ccnc2nc(C(=O)Nc3nnc(CC(C)C)s3)nn12` came in with a z-score of -0.0103.

Consider `Cc1cccc(NC(=S)NNC(=O)c2csc(C(C)C)c2)c1`, for which the z-score is 8.28 (active).

`O=C1CCCN1CN(C(=O)c1ccc2c(c1)OCO2)c1cccc(Cl)c1` displayed a z-score of -0.21.

`CC(C)CC(=O)NC(=S)Nc1nc(-c2ccc(Cl)cc2)cs1` yielded a z-score of 0.0823.

`O=C(C1CCCN1S(=O)(=O)c1cccc2cccnc12)N1CCn2c1nc1ccccc12` (centres undefined): the z-score was 3.63 (active).

Consider `CCC1CCCCN1C(=O)c1cc2cc(Br)ccc2oc1=O` (centres undefined), for which the z-score is 7.8 (active).

In the case of `CC(C)c1ccc(-c2noc(C3CCCN(C(=O)c4ccc(F)cc4F)C3)n2)cc1` (centres undefined), the z-score came out at -0.983.

The compound `CCOc1cc(C2NN=C(c3ccccc3)S2)ccc1OCc1ccc(F)cc1` (centres undefined) gave a z-score of 0.745.

Take `CCOc1ccc2[nH]cc(C(=O)N3CCN(C4CCCCC4)CC3)c(=O)c2c1`: the z-score came to -0.123.

In the case of `Cc1ccc(S(=O)(=O)NCCCNS(C)(=O)=O)cc1`, the z-score was 0.0948.

The compound `O=Cc1cn(CC(=O)N2CCOCC2)c2ccccc12` gave a z-score of -0.773.

With `Cc1cccc(-n2c(C)nc3c(cnn3-c3ccc(F)cc3)c2=O)c1`, the z-score was found to be 1.02.

`Cc1ccc(/C=C/C(=O)c2cc(Br)ccc2OC(=O)c2ccco2)cc1` returned a z-score of -0.117.

Regarding `O=C(Nc1nc2c(s1)CCCC2)Oc1ccccc1`, the z-score is -0.198.

In turn, `COc1cc(-n2c(C)nc3cc(C(=O)N4CCOCC4)ccc32)cc(OC)c1OC` displayed a z-score of -0.458.

On to `O=C(Nc1ccc(Cl)cc1)Nc1cccnc1`, for which the z-score is 0.471.

As to `Cc1ccc2cccc(NC(=S)NC(=O)c3ccn(C)n3)c2n1`, the z-score is 6.02 (active).

Take `COCCOC(=O)C1=C(C)NC2=C(C(=O)CC(C)(C)C2)C1c1ccc2c(c1)OCO2` (centres undefined): the z-score is -0.115.

For the compound `O=C(C1CCCO1)N1N=C(c2ccc(Br)cc2)CC1c1ccco1` (centres undefined), the z-score was -0.195.

Consider `CCn1c(SCc2nc(-c3ccccc3)no2)nnc1-c1ccco1`, for which the z-score is -0.421.

In turn, `Cn1c(NC(=O)c2ccco2)cc(=O)n(C)c1=O` yielded a z-score of -0.188.

As for `Cc1ccccc1-n1c(C)nnc1SCc1cc(=O)oc2ccc3ccccc3c12`, the z-score was 0.0722.

In turn, `CC1=CC(C)(C)Nc2ccc(OC(=O)C(Cc3ccccc3)N3C(=O)c4ccccc4C3=O)cc21` (centres undefined) showed a z-score of 1.05.

Take `CC(C)c1nc2ccccn2c1NC1CCCCC1`: the z-score was found to be 0.45.

Take `O=C(Cc1cc(=O)[nH][nH]1)N/N=C/C(Cl)=C/c1ccccc1`: the z-score is -0.191 and -0.199.

Turning to `O=C1CN(C(=O)CSc2nc3cc(Cl)ccc3c(=O)n2Cc2ccccc2)c2ccccc2N1`, the z-score was 7.11 (active).

Regarding `O=C(C1CCCN(Cc2cccs2)C1)N1CCCCCC1` (centres undefined), the z-score is 3.36 (active).

Regarding `CN(C)CCC1Sc2ccccc2Oc2ccccc21` (centres undefined), the z-score was 1.77.

The compound `Cc1ccc(Cn2cc(S(=O)(=O)c3ccc(Cl)cc3)c(=O)c3cc(F)ccc32)cc1` had a z-score of -0.041.

Compound `COc1ccccc1S(=O)Cc1ccc(C(=O)NCc2ccccc2Cl)o1` (centres undefined) yielded a z-score of -0.228.

With `O=S(=O)(c1ccccc1Cl)N1CCCC1c1nc(-c2ccc(Cl)cc2)no1` (centres undefined), the z-score was found to be 0.14.

Take `CCOC(=O)CN1NC2(CCC(C)CC2)NC1=S` (centres undefined): the z-score is -0.408.

`Cc1ccc(NC(=S)NNc2ncc(C(F)(F)F)cc2Cl)c(C)c1` registered a z-score of 2.04.

`COC(=O)c1ccccc1NC(=O)c1ccc(COc2ccc3c(c2)CCC3)cc1` showed a z-score of -0.271.

Take `CCCC(=O)NC(Nc1cccc(C(F)(F)F)c1)C(Cl)(Cl)Cl` (centres undefined): the z-score was determined as -0.917.

For the compound `O=C(c1cccc(C(=O)N2CCN(c3ncccn3)CC2)c1)N1CCN(c2ncccn2)CC1`, the z-score came to 0.184.

As for `CC(NC(=O)c1ccc(F)cc1)c1nc2ccccc2n1Cc1ccccc1F` (centres undefined), the z-score is -0.254.

Compound `FC(F)(F)c1ccc(CSc2nccn2-c2ccccc2)cc1` came in with a z-score of 0.167.

In turn, `CCc1nc(SCC(=O)N2c3ccccc3CC2C)c2c(C)c(C)sc2n1` (centres undefined) came in with a z-score of 0.0133.

Regarding `S=C1NC(c2ccccc2)=NCN1c1ccccc1`, the z-score stood at 0.145.

With `CCN(CC)CCN1C(=O)c2oc3ccccc3c(=O)c2C1c1ccc(F)cc1` (centres undefined), the z-score is 4.39 (active).

Compound `CC(C)Oc1ccc(C2CC(=O)N(c3ccccc3)C2=O)cc1` (centres undefined) registered a z-score of 2.33.

Regarding `CSc1ccn(CCC(=O)O)c(=O)n1`, the z-score was -0.489.

The compound `CCn1cc(C2=NC(C)CO2)c2ccccc21` (centres undefined) came in with a z-score of -0.418.

In the case of `CC(=O)c1ccc(OCC(O)CN2C(C)(C)CC(O)CC2(C)C)cc1` (centres undefined), the z-score is -0.153.

The compound `CCOC(=O)c1cnc(SCC(=O)Nc2nnc(CC)s2)nc1N` gave a z-score of 0.763.

Compound `CCCCn1c(=N)n(CC(=O)c2ccco2)c2ccccc21` showed a z-score of -0.268.

The compound `N#CC1=C(S)N(c2ccccc2)C(c2ccc(-c3cccc(Cl)c3)o2)NC1=O` (centres undefined) came in with a z-score of -0.292.

For `Cn1c(SCC(=O)NNC(=O)Cc2ccccc2)nnc1-c1ccc(Cl)cc1`, the z-score stood at -0.126.

Consider `O=C(CN1CCOCC1)Nc1ccccc1C(=O)O`, for which the z-score was -0.257.

For the compound `COc1cccc(CC(NC(C)=O)C(=O)NC2CCN(c3c4c(nc5ncnn35)CCC4)CC2)c1` (centres undefined), the z-score was 0.172.

Consider `CCCn1c(Nc2ccccc2)nc2ccccc21`, for which the z-score was -0.0673.

As to `Cc1ccc(Cn2c(SCC(C)C)nc3c2c(=O)n(C)c(=O)n3C)cc1`, the z-score is -0.493.

Take `O=C(COC(=O)c1cccc([N+](=O)[O-])c1)NCc1ccc2c(c1)OCO2`: the z-score is -0.0402.

Compound `O=C(CSc1nc2ccccc2n1CCc1ccccc1)N1CCOCC1` displayed a z-score of 2.47.

Take `CCNC(=S)N/N=C1\C(=O)c2cccc3cccc1c23`: the z-score was 12.9 (active).

With `Cc1nc(CS(=O)c2ccc(Cl)cc2)cc(NCc2ccc(Cl)cc2Cl)n1` (centres undefined), the z-score is 0.31.

The compound `COCCn1c(=S)[nH]c2ncccc2c1=O` returned a z-score of 0.35.

As to `COc1ccc(N(CC(=O)Nc2nccs2)S(=O)(=O)c2c(C)nn(C)c2C)cc1`, the z-score was 0.0495.

Compound `CC12CCC(C(=O)N(Cc3ccccc3)Cc3ccccc3)(OC1=O)C2(C)C` (centres undefined) came in with a z-score of -0.0292.

In turn, `Cc1cccc(NC(=O)CSc2nc(N)cc(N)n2)c1` yielded a z-score of -0.298.

On to `COc1ccc(-c2nnnn2C)cc1S(=O)(=O)NCCc1ccccc1`, for which the z-score is 1.29.

In turn, `CN(C)/C=C1\C(=O)Nc2ccccc21` came in with a z-score of -0.00898.

As to `O=C(NC(=S)N1CCN(c2ccc(Cl)cc2[N+](=O)[O-])CC1)c1cccs1`, the z-score is 9.46 (active).

As for `O=C(NC(=S)Nc1cccc(Cl)c1N1CCCC1)c1ccc(-c2cccc([N+](=O)[O-])c2)o1`, the z-score was 4.93 (active).

In turn, `CCc1ccc(NC(=O)CSc2nc3n[nH]c(C)c3c(=N)n2-c2cccc(OC)c2)cc1` registered a z-score of 0.339.

Regarding `CCOC(=O)CS(=O)(=O)c1ccc(C(F)(F)F)cn1`, the z-score is -0.0154.

In the case of `C=C(C)C(C)(C#CCN1CCCC1)OC(C)=O` (centres undefined), the z-score was -0.061.

For the compound `COc1cc2[nH]c(=S)n(Cc3ccco3)c(=O)c2cc1OC`, the z-score is -0.209.

Take `COC(=O)c1c(N)c(C#N)c(C)n1-c1ccccc1`: the z-score was -0.272.

With `CCC(=O)Nc1nc2ccc3nc(C)sc3c2s1`, the z-score is 3.6 (active).

Compound `CC(C)CC(=O)NS(=O)(=O)c1ccc(N)cc1` came in with a z-score of 0.0965.

`CCN1CCCC1CNC(=O)c1c(O)c2c([nH]c1=O)CCCC2` (centres undefined) returned a z-score of -0.0826.

As to `COc1ccc(OCCCN2CCCCCC2)cc1`, the z-score is 8.02 (active).

`COc1ccc(-c2cc(CNC(=O)CCl)on2)cc1` showed a z-score of -0.113.

For the compound `CCN(c1nc(C)cc(OC)n1)S(=O)(=O)c1ccccc1`, the z-score was -0.243.

For the compound `O=C(c1ccccc1)c1ccc(OCCCN2CCCC2)cc1`, the z-score was determined as -0.0127.

For `Oc1[nH]c2ccccc2c1N=NC(=S)NCC1CCCO1` (centres undefined), the z-score was 3.01 (active).

For the compound `c1ccc(-n2cccc2CNC2CCCCC2)cc1`, the z-score stood at 2.02.

For the compound `CC(C)C1Cc2c(sc3c2c(=O)n(Cc2ccccc2)c2nncn32)CO1` (centres undefined), the z-score is -3.44 (active).

The compound `O=C1OC2(CCCCC2)OC(=O)C1=CNc1ccc2c(c1)OCO2` yielded a z-score of 0.207.

`O=C(COc1ncnc2sccc12)N1CCc2ccccc2C1`: the z-score is 0.0441.

With `COc1cc2c(cc1OC)CN(S(C)(=O)=O)CC2`, the z-score worked out at 0.0161.

In turn, `CCOC(=O)c1sc(Nc2nc3c(OC)cccc3s2)cc1C` showed a z-score of -0.137.

With `C=COCCNC(=O)Nc1ccc(Cl)c(Cl)c1`, the z-score is 3.37 (active).

With `Nc1nnc(SCC(=O)c2ccco2)s1`, the z-score amounted to -0.0604.

For the compound `O=C(COc1ccccc1Cl)Nc1cc(Cl)ccc1Oc1ccccc1`, the z-score was -0.0408.

For `Cc1cccc(Sc2ccc([N+](=O)[O-])cc2[N+](=O)[O-])n1`, the z-score came to -0.278.

As for `Cn1c(N)c(C(=O)CCl)c(=O)n(C)c1=O`, the z-score was 0.0911.

In turn, `O=C(Cc1cccs1)NCc1cccnc1` gave a z-score of 0.742.

In turn, `COC(=O)c1cccc(NC(=S)NCc2ccc(Cl)cc2)c1` registered a z-score of 0.53.

The compound `Cc1cc(=O)[nH]c(SCC(=O)C23CC4CC(CC(C4)C2)C3)c1C#N` came in with a z-score of -0.0485.

For the compound `Nc1c(S(=O)(=O)c2cccs2)c2nc3ccccc3nc2n1Cc1ccc2c(c1)OCO2`, the z-score was determined as -0.174.

As to `CCn1c(SCc2ccc(Cl)cc2Cl)nc2nc3c(cc2c1=O)CCCC3`, the z-score was determined as -0.163.

`O/N=C/c1cc(Cl)ccc1OCc1cccc2ccccc12` registered a z-score of 2.76.

For the compound `CCc1ccc(Nc2nnc(SCC(=O)N(C)CC(=O)Nc3ccccc3CC)s2)cc1`, the z-score was -0.439.

As for `CC1(C)Cc2nc3sc4c(SCC(=O)NC(c5ccccc5)c5ccccc5)ncnc4c3cc2CO1`, the z-score is 0.0674.

With `CCC(=O)NC(=S)NNC(=O)c1ccc([N+](=O)[O-])cc1`, the z-score is 0.17.

In the case of `CN(c1ccccc1)S(=O)(=O)c1ccc(NC(=S)NC(=O)c2ccccc2)cc1`, the z-score was 3.04 (active).

`CCOC(=O)C1=C(C)C2C3C(=O)N(c4ccccc4C)C(=O)C3C1(C)C1C(=O)N(c3ccccc3C)C(=O)C21` (centres undefined) returned a z-score of -0.246.

Turning to `CCCCOC(=O)c1ccc(NC(=S)NC(=O)c2c(Cl)cnn2C)cc1`, the z-score was 11.2 (active).

For the compound `Cc1ccccc1-c1noc(-c2ccc(Cl)cc2)n1`, the z-score amounted to -0.0855.

Turning to `CCN(CC)C(=O)n1nc(C)c(CN2C(=O)c3ccccc3C2=O)c1C`, the z-score was determined as -0.151.

For the compound `O=C(NC(=S)Nc1c(Cl)ccc2nsnc12)c1ccco1`, the z-score was determined as -0.429.

For `Cc1cc(C)nc(N2CCCC(C(=O)NCC(c3ccccc3)c3ccccc3)C2)n1` (centres undefined), the z-score is 0.0177.

Take `CCOC(=O)c1cnc2c(Cl)cccc2c1NCCN(C)C`: the z-score was 0.313.

`COc1cc(NC(=O)c2ccccc2)c(OC)cc1NC(=O)CN1CCCCC1` returned a z-score of -0.781.

In the case of `CCN1CCN(Cc2c(O)ccc3c(=O)c(-c4ccc(OC)c(OC)c4)c(C)oc23)CC1`, the z-score was -0.348.

For `COc1ccc2nc(NC(=O)CN(c3ccc(C)cc3)S(=O)(=O)c3c(C)nn(C)c3C)sc2c1`, the z-score was 0.03.
